According to PubChem BioAssay (NCATS):
Results filed as inconclusive are left out. Active and inactive are the calls of the source. Calls come from the whole dose curve; as a rule, active = well fitted curve in the direction sought with a large enough effect; inconclusive = small, poorly fitted or top-dose-only effect, or another doubt; inactive = no such curve, though single readings can be large; an effect the other way counts as inactive or inconclusive.

What was measured:
MKL-1 = test: qHTS assay to identify novel small-molecules to repurpose for Merkel cell carcinoma treatment (AID 1296009); conditions: MCC and control cell lines, CellTiter-Glo viability, 72 h; series mostly up to 46 µM; note: nearly all actives have a fitted effect of over 60% in size
Summary of the method: (§1)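 Luminescence from CellTiter-Glo, read 10 min after addition at room temperature, reported viability following a 72 hr, 37 degree celsius treatment with NPC or MIPE compounds in titration; values normalized to plate controls.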

MKL-2 = test: as above; conditions: MCC and control cell lines, CellTiter-Glo viability, 72 h; series mostly up to 46 µM
Summary of the method: as §1

NIH3T3 = test: as above; conditions: MCC and control cell lines, CellTiter-Glo viability, 72 h; at 44.8 µM (top of the series) unless noted
Summary of the method: as §1

UISO = test: as above; conditions: MCC and control cell lines, CellTiter-Glo viability, 72 h; series mostly up to 46 µM
Summary of the method: as §1

WaGa = test: as above; conditions: MCC and control cell lines, CellTiter-Glo viability, 72 h; series mostly up to 46 µM
Summary of the method: as §1

C33A = test: Primary qHTS to identify gynecologic anti-cancer compounds using libraries of approved drugs and bioactive compounds (AID 1345084); conditions: Gynecologic cancer cell panel viability, ATPlite luminescence, 48 h; series mostly up to 57.5 µM; note: nearly all actives have a fitted effect of over 55% in size
Summary of the method: (§2)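 Cells, 1,000 per well, plated 16 h, then exposed 48 h at 37 C to compounds. Viability by ATPlite luminescence after 15 min at room temperature.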

CAOV3 = test: as above; conditions: Gynecologic cancer cell panel viability, ATPlite luminescence, 48 h; series mostly up to 57.5 µM
Summary of the method: as §2

CASKI = test: as above; conditions: Gynecologic cancer cell panel viability, ATPlite luminescence, 48 h; series mostly up to 57.5 µM
Summary of the method: as §2

Es-2 = test: as above; conditions: Gynecologic cancer cell panel viability, ATPlite luminescence, 48 h; series mostly up to 57.5 µM
Summary of the method: as §2

HeLa = test: as above; conditions: Gynecologic cancer cell panel viability, ATPlite luminescence, 48 h; series mostly up to 57.5 µM
Summary of the method: as §2

Hek293T = test: as above; conditions: Gynecologic cancer cell panel viability, ATPlite luminescence, 48 h, control line for the selectivity index; series mostly up to 57.5 µM
Summary of the method: as §2

JEG-3 = test: as above; conditions: Gynecologic cancer cell panel viability, ATPlite luminescence, 48 h; series mostly up to 57.5 µM
Summary of the method: as §2

OV90 = test: as above; conditions: Gynecologic cancer cell panel viability, ATPlite luminescence, 48 h; series mostly up to 57.5 µM
Summary of the method: as §2

PA-1 = test: as above; conditions: Gynecologic cancer cell panel viability, ATPlite luminescence, 48 h; series mostly up to 57.5 µM
Summary of the method: as §2

SKOV3 = test: as above; conditions: Gynecologic cancer cell panel viability, ATPlite luminescence, 48 h; series mostly up to 57.5 µM
Summary of the method: as §2

Tov-21-G = test: as above; conditions: Gynecologic cancer cell panel viability, ATPlite luminescence, 48 h; series mostly up to 57.5 µM
Summary of the method: as §2

Tov112D = test: as above; conditions: Gynecologic cancer cell panel viability, ATPlite luminescence, 48 h; series mostly up to 57.5 µM
Summary of the method: as §2

[1] = Drug repurposing screens with cells derived from glioblastoma tumor samples (AID 1345199); conditions: GBM patient neurospheres viability, ATP luminescence, 48 h; note: nearly all actives have a fitted effect of over 40% in size; note: potency is the fitted concentration of half-maximal effect
Summary of the method: (§3)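 Primary testing used CD133+ neurospheres from four GBM patients, seven concentrations, 48 h exposure and ATP-based viability; confirmation added three slower-growing patient lines.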

astro = test: as above; conditions: viability, ATP luminescence, 48 h; series mostly up to 45.9 µM
Summary of the method: as §3

[2] = at 45.9 µM (top of the series), tumour line B
[3] = at 45.9 µM (top of the series), tumour line D
[4] = at 46.1 µM (top of the series), tumour line C
[5] = at 46 µM (top of the series), tumour line A
% is set by controls: 0 for no effect and ±100 for the full control effect.

C[C@]12C=CC(=O)C=C1CC[C@@H]1[C@@H]2C(=O)C[C@@]2(C)[C@H]1CC[C@]2(O)C(=O)CO
inactive: Potency (MKL-1) | Potency (MKL-2) | outcome (NIH3T3) | Potency (UISO) | Potency (WaGa) | Potency (C33A) | Potency (CAOV3) | Potency (CASKI) | Potency (Es-2) | Potency (HeLa) | Potency (Hek293T) | Potency (JEG-3) | Potency (OV90) | Potency (PA-1) | Potency (SKOV3) | Potency (Tov-21-G) | Potency (Tov112D) | activity, negative = cell killing [1, 2] -6.23% | activity, negative = cell killing [1, 3] 5.45% | activity, negative = cell killing [1, 4] -7.06%

CC(=O)[C@H]1CC[C@H]2[C@@H]3CC=C4C[C@@H](O)CC[C@]4(C)[C@H]3CC[C@]12C
inactive: Potency (MKL-1) | Potency (MKL-2) | outcome (NIH3T3) | Potency (UISO) | Potency (WaGa) | Potency (C33A) | Potency (CAOV3) | Potency (CASKI) | Potency (Es-2) | Potency (Hek293T) | Potency (JEG-3) | Potency (OV90) | Potency (PA-1) | Potency (SKOV3) | Potency (Tov-21-G) | Potency (Tov112D) | activity, negative = cell killing [1, 2] -3.14% | activity, negative = cell killing [1, 4] 6.87%

CNNCc1ccc(C(=O)NC(C)C)cc1
inactive: Potency (MKL-1) | Potency (MKL-2) | outcome (NIH3T3) | Potency (UISO) | Potency (WaGa) | Potency (C33A) | Potency (CAOV3) | Potency (CASKI) | Potency (Es-2) | Potency (HeLa) | Potency (Hek293T) | Potency (JEG-3) | Potency (OV90) | Potency (PA-1) | Potency (SKOV3) | Potency (Tov-21-G) | Potency (Tov112D) | activity, negative = cell killing [1, 2] -4.85% | activity, negative = cell killing [1, 3] -17.7% | activity, negative = cell killing [1, 4] -14.6%

O=C(O)c1cn(C2CC2)c2cc(N3CCNCC3)c(F)cc2c1=O
inactive: Potency (MKL-1) | Potency (MKL-2) | outcome (NIH3T3) | Potency (UISO) | Potency (WaGa) | Potency (C33A) | Potency (CAOV3) | Potency (CASKI) | Potency (Es-2) | Potency (HeLa) | Potency (Hek293T) | Potency (JEG-3) | Potency (OV90) | Potency (PA-1) | Potency (SKOV3) | Potency (Tov-21-G) | Potency (Tov112D) | activity, negative = cell killing ([1]; at 20 µM (top of the series), tumour line C) -4.75% | activity, negative = cell killing ([1]; at 21.2 µM (top of the series), tumour line B) -18.6% | activity, negative = cell killing ([1]; at 21.2 µM (top of the series), tumour line D) 4.14% | Potency (astro)

CCOc1cc(N)c(Cl)cc1C(=O)NCC1CN(Cc2ccc(F)cc2)CCO1 (configuration not stated)
inactive: Potency (MKL-1) | Potency (MKL-2) | outcome (NIH3T3) | Potency (UISO) | Potency (WaGa) | Potency (C33A) | Potency (CAOV3) | Potency (CASKI) | Potency (Es-2) | Potency (HeLa) | Potency (Hek293T) | Potency (JEG-3) | Potency (SKOV3) | Potency (Tov-21-G) | Potency (Tov112D) | activity, negative = cell killing [1, 2] -18.6% | activity, negative = cell killing [1, 4] 4.16%
active: Potency ([1]; tumour line A) 11.2 µM

O=C(O)CSCC(=O)NC1CCSC1=O (configuration not stated)
inactive: Potency (MKL-1) | Potency (MKL-2) | outcome (NIH3T3) | Potency (UISO) | Potency (WaGa) | Potency (C33A) | Potency (CAOV3) | Potency (CASKI) | Potency (Es-2) | Potency (HeLa) | Potency (Hek293T) | Potency (JEG-3) | Potency (OV90) | Potency (PA-1) | Potency (SKOV3) | Potency (Tov-21-G) | Potency (Tov112D) | activity, negative = cell killing [1, 2] -7.24% | activity, negative = cell killing [1, 4] 18.1% | Potency (astro)

CNS(=O)(=O)CCc1ccc2[nH]cc(C3CCN(C)CC3)c2c1
inactive: Potency (MKL-1) | Potency (MKL-2) | outcome (NIH3T3) | Potency (UISO) | Potency (WaGa) | Potency (C33A) | Potency (CAOV3) | Potency (CASKI) | Potency (Es-2) | Potency (HeLa) | Potency (Hek293T) | Potency (JEG-3) | Potency (OV90) | Potency (PA-1) | Potency (SKOV3) | Potency (Tov-21-G) | Potency (Tov112D) | activity, negative = cell killing [1, 2] -8.38% | activity, negative = cell killing [1, 3] 2.37% | activity, negative = cell killing [1, 4] 9.59% | Potency (astro)

O=C(O)CCn1c2c(c3ccccc31)C[C@H](NS(=O)(=O)c1ccc(F)cc1)CC2
inactive: Potency (MKL-1) | Potency (MKL-2) | outcome (NIH3T3) | Potency (UISO) | Potency (WaGa) | Potency (C33A) | Potency (CAOV3) | Potency (CASKI) | Potency (Es-2) | Potency (HeLa) | Potency (Hek293T) | Potency (JEG-3) | Potency (OV90) | Potency (PA-1) | Potency (SKOV3) | Potency (Tov-21-G) | Potency (Tov112D) | activity, negative = cell killing [1, 2] -3.62% | activity, negative = cell killing [1, 3] -7.83% | activity, negative = cell killing [1, 5] -16.4% | activity, negative = cell killing [1, 4] -18.1%

CNC1CCCN(c2c(F)cc3c(=O)c(C(=O)O)cn(C4CC4)c3c2OC)C1 (configuration not stated)
inactive: Potency (MKL-1) | Potency (MKL-2) | outcome (NIH3T3) | Potency (UISO) | Potency (WaGa) | Potency (C33A) | Potency (CAOV3) | Potency (CASKI) | Potency (Es-2) | Potency (Hek293T) | Potency (JEG-3) | Potency (OV90) | Potency (PA-1) | Potency (SKOV3) | Potency (Tov-21-G) | Potency (Tov112D) | activity, negative = cell killing [1, 2] 0.798% | activity, negative = cell killing [1, 3] -8.95% | activity, negative = cell killing [1, 5] -37.3% | activity, negative = cell killing [1, 4] -5.21% | Potency (astro)

NCCCC(O)(P(=O)(O)O)P(=O)(O)O
inactive: Potency (MKL-1) | Potency (MKL-2) | outcome (NIH3T3) | Potency (UISO) | Potency (WaGa) | Potency (C33A) | Potency (CAOV3) | Potency (CASKI) | Potency (Es-2) | Potency (HeLa) | Potency (Hek293T) | Potency (JEG-3) | Potency (OV90) | Potency (PA-1) | Potency (SKOV3) | Potency (Tov-21-G) | Potency (Tov112D) | activity, negative = cell killing [1, 2] -8.76% | activity, negative = cell killing [1, 3] 1.9% | activity, negative = cell killing [1, 5] -6.09% | activity, negative = cell killing [1, 4] -10.2% | Potency (astro)

Cc1nnc(C(=O)NC(C)(C)c2nc(C(=O)NCc3ccc(F)cc3)c(O)c(=O)n2C)o1
inactive: Potency (MKL-1) | Potency (MKL-2) | outcome (NIH3T3) | Potency (UISO) | Potency (WaGa) | Potency (C33A) | Potency (CAOV3) | Potency (CASKI) | Potency (Es-2) | Potency (Hek293T) | Potency (JEG-3) | Potency (OV90) | Potency (PA-1) | Potency (SKOV3) | Potency (Tov-21-G) | Potency (Tov112D) | activity, negative = cell killing [1, 2] 5.76% | activity, negative = cell killing [1, 3] -4.7% | activity, negative = cell killing [1, 5] -16.1% | activity, negative = cell killing [1, 4] 13.1% | Potency (astro)

COc1cccc(N(C)C(=S)Oc2ccc3c(c2)CCCC3)n1
inactive: Potency (MKL-1) | Potency (MKL-2) | Potency (UISO) | Potency (WaGa) | Potency (C33A) | Potency (CAOV3) | Potency (CASKI) | Potency (Es-2) | Potency (HeLa) | Potency (Hek293T) | Potency (JEG-3) | Potency (OV90) | Potency (PA-1) | Potency (SKOV3) | Potency (Tov-21-G) | Potency (Tov112D) | activity, negative = cell killing [1, 4] -18.5%
active: Potency ([1]; tumour line A) 12.6 µM | Potency ([1]; tumour line D) 17.8 µM
